The panel holds about 79,000 compounds, 15% with a hit somewhere; the sample as a whole holds those more often. Values without a mark were called inactive. Activity calls are given as the source filed them. Cut-off read from the data, not from the text of the source: active = growth inhibition above about 70%; inactive = the rest.

A short description of assay [1]: NCI Yeast Anticancer Drug Screen. Data for the rad50 strain (AID 155).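 Note: 0% = growth of vehicle-only cultures of the same strain.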 The following applies: S. cerevisiae rad50 strain growth inhibition, active compounds read high. The method, boiled down:
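DNA repair mutant yeast, compound exposure, growth read-out; inhibition is taken relative to vehicle.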

Assay [2] is described as follows: NCI Yeast Anticancer Drug Screen. Data for the mec2-1 strain (AID 157). Particulars: S. cerevisiae mec2-1 strain, active compounds read high. The method, boiled down:
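Yeast mec2-1 mutant treated with compound. Readout: growth inhibition vs vehicle controls.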

Assay [3] is described as follows: NCI Yeast Anticancer Drug Screen. Data for the sgs1 mgt1 strain (AID 161).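 Note: 0% = growth of cultures given vehicle only.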 Particulars: S. cerevisiae sgs1 mgt1 strain, active compounds read high. The method in brief: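 Genetically altered yeast, compound exposure, growth inhibition relative to vehicle.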
The nature of assay [4]: NCI Yeast Anticancer Drug Screen. Data for the cln2 rad14 strain (AID 165).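 Note: 0% = growth equal to vehicle treated cultures.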 Particulars: S. cerevisiae cln2 rad14 strain, active compounds read high. The method in brief:
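cln2 rad14 yeast strain; compound exposure; growth inhibition read vs vehicle controls.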

Assay [5] can be described thus: NCI Yeast Anticancer Drug Screen. Data for the bub3 strain (AID 167). The following applies: S. cerevisiae bub3 mutant strain, active compounds read high. The method in brief: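 In this screen, a yeast mutant lacking normal mitotic checkpoint function is challenged with compound. Relative growth versus vehicle gives the inhibition value.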
A short description of assay [6]: NCI Yeast Anticancer Drug Screen. Data for the mlh1 rad18 strain (AID 175). Particulars: S. cerevisiae mlh1 rad18 strain growth inhibition, active compounds read high. The method in brief:
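Yeast w/ defined DNA-repair lesions; compound exposure; growth vs vehicle controls → % inhibition.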

[7] abbreviates: at 5.0 µM (retest, dose inferred, filed as 0.5).
Where [8] appears, read: at 50.0 µM (retest, dose inferred, filed as 5.0).

Turning to `C=C(C)[P+](C)(c1ccccc1)c1ccccc1`, the growth inhibition in assay [1] (setting [7]) is -12%; in assay [1] (setting [8]), 25%; in assay [1] (at 50.0 µM), 72.7% (active); in assay [2] (setting [7]), -12%; in assay [2] (setting [8]), 6%; in assay [2] (at 50.0 µM), 0.95%. Also, the growth inhibition in assay [3] (setting [7]) is -8%; in assay [3] (setting [8]), 22%; in assay [3] (at 50.0 µM), 28.9%; in assay [4] (setting [7]), 1%; in assay [4] (setting [8]) it was -2%; in assay [4] (at 50.0 µM) it was 4.4%. Further, the growth inhibition in assay [5] (setting [7]) is -18%; in assay [5] (setting [8]) it was 6%; in assay [5] (at 50.0 µM) it was -9.3%; in assay [6] (setting [7]), -4%; in assay [6] (setting [8]), 4%; in assay [6] (at 50.0 µM), 29.3%.

As for `OC(C/C=N/Nc1ccccc1)(C(F)(F)Cl)C(F)(F)Cl`, the growth inhibition is -13% in assay [1] (setting [7]); 97% (active) in assay [1] (setting [8]); 89.2% (active) in assay [1] (at 50.0 µM); -11% in assay [2] (setting [7]); 99% (active) in assay [2] (setting [8]); 90.9% (active) in assay [2] (at 50.0 µM). The growth inhibition in assay [3] (setting [7]) is -10%; in assay [3] (setting [8]), 98% (active); in assay [3] (at 50.0 µM), 91.7% (active); in assay [4] (setting [7]) it was 2%; in assay [4] (setting [8]) it was 98% (active); in assay [4] (at 50.0 µM), 89.5% (active). Further, the growth inhibition is 5% in assay [5] (setting [7]); 98% (active) in assay [5] (setting [8]); 91.8% (active) in assay [5] (at 50.0 µM); -18% in assay [6] (setting [7]); 98% (active) in assay [6] (setting [8]); 89.6% (active) in assay [6] (at 50.0 µM).

As for `COc1ccc(CN2CCCN(Cc3ccc(OC)cc3OC)C2c2cc(Cl)ccc2O)c(OC)c1`, the growth inhibition is 7% in assay [1] (setting [7]); 87% (active) in assay [1] (setting [8]); 40.6% in assay [1] (at 50.0 µM); 19% in assay [2] (setting [7]); 98% (active) in assay [2] (setting [8]); 51.4% in assay [2] (at 50.0 µM). The growth inhibition in assay [3] (setting [7]) is 2%; in assay [3] (setting [8]), 88% (active); in assay [3] (at 50.0 µM), 32.8%; in assay [4] (setting [7]), 0%; in assay [4] (setting [8]), 50%; in assay [4] (at 50.0 µM), 15.7%. Also, the growth inhibition is -1% in assay [5] (setting [7]); 91% (active) in assay [5] (setting [8]); 5.1% in assay [5] (at 50.0 µM); 17% in assay [6] (setting [7]); 97% (active) in assay [6] (setting [8]); 42% in assay [6] (at 50.0 µM).

Regarding `CO[C@H]1C[C@@H]2CC[C@@H](C)[C@@](O)(O2)C(=O)C(=O)N2CCCC[C@H]2C(=O)O[C@H]([C@H](C)C[C@@H]2CC[C@@H](OC(=O)C(C)(CO)CO)[C@H](OC)C2)CC(=O)[C@H](C)/C=C(\C)[C@@H](O)[C@@H](OC)C(=O)[C@H](C)C[C@H](C)/C=C/C=C/C=C/1C`, the growth inhibition in assay [1] (setting [7]) is 98% (active); in assay [1] (setting [8]) it was 97% (active); in assay [1] (at 50.0 µM), 82.5% (active); in assay [2] (setting [7]), 99% (active); in assay [2] (setting [8]), 98% (active); in assay [2] (at 50.0 µM), 86.8% (active). Further, the growth inhibition in assay [3] (setting [7]) is 98% (active); in assay [3] (setting [8]), 98% (active); in assay [3] (at 50.0 µM), 87.3% (active); in assay [4] (setting [7]) it was 93% (active); in assay [4] (setting [8]), 88% (active); in assay [4] (at 50.0 µM), 88% (active). Further, the growth inhibition in assay [5] (setting [7]) was 97% (active); in assay [5] (setting [8]), 96% (active); in assay [5] (at 50.0 µM), 89.5% (active); in assay [6] (setting [7]), 98% (active); in assay [6] (setting [8]), 97% (active); in assay [6] (at 50.0 µM) it was 89.5% (active).

Take `COC(=O)c1c(/C(=N/Nc2ccc([N+](=O)[O-])cc2)[N+](=O)[O-])ssc1=N`: the growth inhibition in assay [1] (setting [7]) was 14%; in assay [1] (setting [8]), 37%; in assay [1] (at 50.0 µM), 21.1%; in assay [2] (setting [7]) it was 0%; in assay [2] (setting [8]), 44%; in assay [2] (at 50.0 µM), 24.9%. Also, the growth inhibition is 13% in assay [3] (setting [7]); 60% in assay [3] (setting [8]); 27.6% in assay [3] (at 50.0 µM); 6% in assay [4] (setting [7]); 23% in assay [4] (setting [8]); 27.9% in assay [4] (at 50.0 µM). Moreover, the growth inhibition is 6% in assay [5] (setting [7]); 40% in assay [5] (setting [8]); 24.9% in assay [5] (at 50.0 µM); 15% in assay [6] (setting [7]); 54% in assay [6] (setting [8]); 70.9% (active) in assay [6] (at 50.0 µM).

Consider `Cc1cc(C2C(O)C(c3cc(C)on3)C2(C)O)no1` (stereo not given), for which the growth inhibition is 0% in assay [1] (setting [7]); 0% in assay [1] (setting [8]); 72.2% (active) in assay [1] (at 50.0 µM); -12% in assay [2] (setting [7]); 13% in assay [2] (setting [8]); 38.5% in assay [2] (at 50.0 µM). Further, the growth inhibition in assay [3] (setting [7]) was 3%; in assay [3] (setting [8]) it was 5%; in assay [3] (at 50.0 µM) it was 62.6%; in assay [4] (setting [7]), -2%; in assay [4] (setting [8]) it was -7%; in assay [4] (at 50.0 µM) it was -24.1%. Further, the growth inhibition is 2% in assay [5] (setting [7]); -1% in assay [5] (setting [8]); 8.1% in assay [5] (at 50.0 µM); 16% in assay [6] (setting [7]); 17% in assay [6] (setting [8]); 50.2% in assay [6] (at 50.0 µM).

With `NC(=S)c1cccc(C2Nc3ccccc3O2)c1` (stereo not given), the growth inhibition was -1% in assay [1] (setting [7]); 24% in assay [1] (setting [8]); 75.1% (active) in assay [1] (at 50.0 µM); 0% in assay [2] (setting [7]); 11% in assay [2] (setting [8]); 44% in assay [2] (at 50.0 µM). Moreover, the growth inhibition is 9% in assay [3] (setting [7]); 18% in assay [3] (setting [8]); 39.1% in assay [3] (at 50.0 µM); 0% in assay [4] (setting [7]); 30% in assay [4] (setting [8]); 37.7% in assay [4] (at 50.0 µM). Also, the growth inhibition in assay [5] (setting [7]) is 47%; in assay [5] (setting [8]), 68%; in assay [5] (at 50.0 µM), 81.7% (active); in assay [6] (setting [7]), 37%; in assay [6] (setting [8]), 61%; in assay [6] (at 50.0 µM), 76.3% (active).

With `O=C1C=CC(=NN=C(c2ccccc2)c2ccccc2)C=C1`, the growth inhibition was -27% in assay [1] (setting [7]); -1% in assay [1] (setting [8]); 55% in assay [1] (at 50.0 µM); -16% in assay [2] (setting [7]); -21% in assay [2] (setting [8]); 54.5% in assay [2] (at 50.0 µM). In addition, the growth inhibition was -21% in assay [3] (setting [7]); -10% in assay [3] (setting [8]); 38.1% in assay [3] (at 50.0 µM); -27% in assay [4] (setting [7]); -17% in assay [4] (setting [8]); 44% in assay [4] (at 50.0 µM). The growth inhibition was -14% in assay [5] (setting [7]); -22% in assay [5] (setting [8]); 63.9% in assay [5] (at 50.0 µM); -38% in assay [6] (setting [7]); -2% in assay [6] (setting [8]); 53% in assay [6] (at 50.0 µM).

For `CCCCCCCOC(=O)c1cc2cc(C(CC)C(CC)c3ccc(O)cc3)ccc2oc1=O` (stereo not given), the growth inhibition in assay [1] (setting [7]) was 23%; in assay [1] (setting [8]), 47%; in assay [1] (at 50.0 µM) it was 83.1% (active); in assay [2] (setting [7]) it was 37%; in assay [2] (setting [8]), 23%; in assay [2] (at 50.0 µM), 91.3% (active). The growth inhibition is 47% in assay [3] (setting [7]); 65% in assay [3] (setting [8]); 82% (active) in assay [3] (at 50.0 µM); 30% in assay [4] (setting [7]); 74% (active) in assay [4] (setting [8]); 87.4% (active) in assay [4] (at 50.0 µM). For the same compound, the growth inhibition in assay [5] (setting [7]) was 11%; in assay [5] (setting [8]), 45%; in assay [5] (at 50.0 µM), 68.9%; in assay [6] (setting [7]), 41%; in assay [6] (setting [8]), 57%; in assay [6] (at 50.0 µM), 88.9% (active).

For `CCCCCCCCCCCCCCC(O)C(=O)O` (stereo not given), the growth inhibition in assay [1] (setting [7]) was -6%; in assay [1] (setting [8]), -27%; in assay [1] (at 50.0 µM), 68.7%; in assay [2] (setting [7]) it was -2%; in assay [2] (setting [8]), -31%; in assay [2] (at 50.0 µM) it was 88.1% (active). Moreover, the growth inhibition in assay [3] (setting [7]) was -7%; in assay [3] (setting [8]), -33%; in assay [3] (at 50.0 µM), 33%; in assay [4] (setting [7]), -1%; in assay [4] (setting [8]), -42%; in assay [4] (at 50.0 µM), 11.4%. Also, the growth inhibition in assay [5] (setting [7]) was -1%; in assay [5] (setting [8]) it was -28%; in assay [5] (at 50.0 µM), 96.4% (active); in assay [6] (setting [7]), -2%; in assay [6] (setting [8]), -27%; in assay [6] (at 50.0 µM) it was 73.5% (active).

Values taken from PubChem BioAssay (NCI).
